Source: PubChem BioAssay (Tox21)
A number with no mark means an inactive call. Records with an inconclusive call do not appear. Where a call stands in place of a potency, no number is given. Active and inactive are the calls of the source. The call rests on the fitted dose curve; in most records, active means well fitted activation curve with a large enough effect in the repeat runs; inconclusive means weak or mixed curves; inactive means flat fitted curve, though single readings scatter.

Assay: A CellTox Green Cytotoxicity Assay to monitor cytotoxicity in HepG2 cells - 0 hour (AID 1224882); further: nearly all actives have a fitted effect of over 35% in size
Details: CellTox Green fluorescence; series mostly up to 76.8 µM
In short: (§1)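 Cells and non-lytic dye reagent are dispensed together (600 HepG2 cells/well) and incubated 5 h before DMSO compound transfer. Kinetic fluorescence is then recorded in the same wells during 40 h at 37 C.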

With `C[C@H]1C[C@H]2[C@@H]3CCC4=CC(=O)C=C[C@]4(C)[C@@]3(Cl)[C@@H](O)C[C@]2(C)[C@@]1(O)C(=O)CO` as the compound, how does the Potency read?
Its Potency is “inactive”.

For `CC(C)Nc1ccc(NC(C)C)c2c1C(=O)c1ccccc1C2=O`, which Potency is on record?
Its Potency is “inactive”.

For `CC(C)OC(=O)C(C)N(C(=O)c1ccccc1)c1ccc(F)c(Cl)c1` (configuration not stated), which Potency is on record?
The Potency was “inactive”.

With `CC(C)(CO)[N+](=O)[O-]` as the compound, how does the Potency read?
The Potency was “inactive”.

Which Potency does the source give for `COc1ccc(C(=O)N2CCN(CC(=O)N3CCOCC3)CC2)cc1` here?
The Potency was “inactive”.

For `O=C(O)c1ccccc1Cl`, which Potency is on record?
The Potency was “inactive”.

Which Potency does the source give for `CCCCCCCC#N` here?
The Potency was “inactive”.

Which Potency does the source give for `CCCCc1ncc(/C=C(\Cc2cccs2)C(=O)O)n1Cc1ccc(C(=O)O)cc1` here?
The Potency was “inactive”.

Which Potency does the source give for `CC1(c2ccccc2)OC(C(=O)O)=CC1=O` (configuration not stated) here?
Its Potency is “inactive”.

With `NC(N)=NCCC[C@H](N)C(=O)O` as the compound, how does the cytotoxicity read?
Its cytotoxicity is 1.18% [at 6.97 µM].

With `CC/C=C\CCOC(=O)CC` as the compound, how does the Potency read?
Its Potency is “inactive”.

With `CN1CCN(C(c2ccccc2)c2ccccc2)CC1` as the compound, how does the Potency read?
Its Potency is “inactive”.

Assay: A CellTox Green Cytotoxicity Assay to monitor cytotoxicity in HepG2 cells - 32 hour (AID 1224883); further: nearly all actives have a fitted effect of over 50% in size; further: potency means the concentration at half of the fitted maximal effect
Details: CellTox Green fluorescence; series mostly up to 76.8 µM
In short: as §1

For `CN1Cc2cc(C(=O)N3CCC(C4CCNCC4)CC3)ccc2NC(CC(=O)O)C1=O` (configuration not stated), which Potency is on record?
The Potency was “inactive”.

Which Potency does the source give for `CC(=O)NO` here?
Its Potency is “inactive”.

For `CC(=O)[O][Al][O]C(C)=O`, which Potency is on record?
Its Potency is “inactive”.

Which Potency does the source give for `Cc1nn(C)c(Oc2ccccc2)c1/C=N/OCc1ccc(C(=O)OC(C)(C)C)cc1` here?
Its Potency is “inactive”.

With `O=C1OC(CN2CCOCC2)CN1/N=C/c1ccc([N+](=O)[O-])o1` (configuration not stated) as the compound, how does the Potency read?
Its Potency is “inactive”.

Which Potency does the source give for `COCCCN1CCC(NC(=O)c2cc(Cl)c(N)c3c2OCC3)CC1` here?
Its Potency is “inactive”.

Which Potency does the source give for `C1CCCNCCC1` here?
Its Potency is “inactive”.

With `CCC(Cl)CCC(Cl)C(Cl)CC(Cl)C(Cl)C(Cl)CCl` (configuration not stated) as the compound, how does the Potency read?
The Potency was “inactive”.

With `CCCCC(CC)COC(=O)COc1ccc(Cl)cc1Cl` (configuration not stated) as the compound, how does the Potency read?
The Potency was “inactive”.

Which Potency does the source give for `CCC(C)O` (configuration not stated) here?
The Potency was “inactive”.

With `C[C@@H](c1ncncc1F)C(O)(Cn1cncn1)c1ccc(F)cc1F` (some centres not stated) as the compound, how does the Potency read?
Its Potency is “inactive”.

With `CC(C)(C)OCC1CO1` (configuration not stated) as the compound, how does the Potency read?
Its Potency is “inactive”.

Which Potency does the source give for `COS(=O)(=O)C(F)(F)F` here?
Its Potency is “inactive”.

Which Potency does the source give for `C[Si](C)(CCCN)O[Si](C)(C)CCCN` here?
The Potency was “inactive”.

With `O=C1OC(=O)C2C3C=CC(C3)C12` (configuration not stated) as the compound, how does the Potency read?
The Potency was “inactive”.

With `CC(C)(C)Cl` as the compound, how does the Potency read?
Its Potency is “inactive”.

With `Cc1ccc(C(C)OC(=O)C2(C)CCC(C(=O)O)C2(C)C)cc1` (configuration not stated) as the compound, how does the Potency read?
The Potency was “inactive”.

For `CC(CSC(=O)c1ccccc1)C(=O)N1C[C@@H](Sc2ccccc2)C[C@H]1C(=O)O` (some centres not stated), which cytotoxicity increase is on record?
Its cytotoxicity increase is -3.06% [at 15.8 µM].

With `O=C(NCCO[N+](=O)[O-])c1cccnc1` as the compound, how does the Potency read?
The Potency was “inactive”.

For `CN(C)CCN(Cc1ccsc1)c1ccccn1`, which Potency is on record?
The Potency was “inactive”.

For `Nc1cc(C(=O)O)c(O)c(S(=O)(=O)O)c1`, which Potency is on record?
Its Potency is “inactive”.

Which Potency does the source give for `O=S(c1cc(Cl)cc(Cl)c1O)c1cc(Cl)cc(Cl)c1O` here?
Its Potency is “inactive”.

Which Potency does the source give for `COC(=O)c1ccc(I)cc1S(=O)(=O)NC(=O)Nc1nc(C)nc(OC)n1` here?
The Potency was “inactive”.

With `C[C@H]1C[C@H]2[C@@H]3CCC4=CC(=O)C=C[C@]4(C)[C@@]3(Cl)[C@@H](O)C[C@]2(C)[C@@]1(O)C(=O)CO` as the compound, how does the Potency read?
The Potency was “inactive”.

For `CC(C)Nc1ccc(NC(C)C)c2c1C(=O)c1ccccc1C2=O`, which Potency is on record?
The Potency was 9.06 µM (active).

For `CC(C)OC(=O)C(C)N(C(=O)c1ccccc1)c1ccc(F)c(Cl)c1` (configuration not stated), which Potency is on record?
Its Potency is “inactive”.

With `CC(C)(CO)[N+](=O)[O-]` as the compound, how does the Potency read?
The Potency was “inactive”.

With `COc1ccc(C(=O)N2CCN(CC(=O)N3CCOCC3)CC2)cc1` as the compound, how does the Potency read?
The Potency was “inactive”.

With `O=C(O)c1ccccc1Cl` as the compound, how does the Potency read?
The Potency was “inactive”.

Which Potency does the source give for `CCCCCCCC#N` here?
Its Potency is “inactive”.

With `CCCCc1ncc(/C=C(\Cc2cccs2)C(=O)O)n1Cc1ccc(C(=O)O)cc1` as the compound, how does the Potency read?
Its Potency is “inactive”.

For `CC1(c2ccccc2)OC(C(=O)O)=CC1=O` (configuration not stated), which Potency is on record?
The Potency was “inactive”.

For `NC(N)=NCCC[C@H](N)C(=O)O`, which cytotoxicity increase is on record?
The cytotoxicity increase was -4.17% [at 6.97 µM].

For `CC/C=C\CCOC(=O)CC`, which Potency is on record?
Its Potency is “inactive”.

For `CN1CCN(C(c2ccccc2)c2ccccc2)CC1`, which Potency is on record?
Its Potency is “inactive”.
